Potency data for 33 compounds are collected here from PubChem BioAssay (Tox21).

Records with an inconclusive call do not appear. Some compounds were tested as several samples or in several runs, with calls that do not always agree. Calls of active or inactive are those of the source. Calls follow the shape of the dose curve; as a rule, active = well fitted curve in the direction sought with a large enough effect in the repeat runs; inconclusive = weak or mixed curves; inactive = no such curve, though single readings can be large; an effect the other way counts as inactive or inconclusive.
% is scaled to controls: 0 for no effect and ±100 for the full control effect; potency is read from the fitted curve at half-maximal effect.

The nature of the first assay: qHTS RealTime-Glo MT Cell Viability Assay in HepG2 cells - 32 hour (AID 1224877). Also: nearly all actives have a fitted effect of over 55% in size. The note with it: RealTime-Glo luminescence; series mostly up to 76.8 µM. Put shortly:
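Cells + NanoLuc/prosubstrate dispensed (600 cells/well) → 5 h at 37 C/5% CO2 → compounds in DMSO transferred → 40 h incubation at 37 C, luminescence read at 0, 8, 16, 24, 32, 40 h.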
With `CC[C@H]1O[C@]2(CC[C@@H]1C)C[C@@H]1C[C@@H](C/C=C(\C)C[C@@H](C)/C=C/C=C3\CO[C@@H]4[C@H](O)C(C)=C[C@@H](C(=O)O1)[C@]34O)O2`, the Potency is 43.3 µM (active). Consider `CN(C)[C@@H]1C(=O)C(C(N)=O)=C(O)[C@@]2(O)C(=O)C3=C(O)c4c(O)ccc(Cl)c4[C@@H](O)[C@H]3C[C@@H]12`, for which the Potency entry was “inactive”. As for `CC(=O)N1CCN(c2ccc(OC[C@H]3CO[C@](Cn4ccnc4)(c4ccc(Cl)cc4Cl)O3)cc2)CC1`, the Potency is 49 µM (active). `CN(C)CCCOC1(Cc2ccccc2)CCCCCC1`: the Potency result was “inactive”. As to `Oc1c(Cl)cc(Cl)c2cccnc12`, the Potency entry is “inactive”. Take `O=C(c1ccc(O)cc1O)c1ccc(O)cc1O`: the Potency entry is “inactive”.

With `OCCN1CCN(CC/C=C2/c3ccccc3Sc3ccc(C(F)(F)F)cc32)CC1`, the Potency is 15.1 µM (active). Regarding `Nc1ccc2cc(S(=O)(=O)O)cc(O)c2c1N=Nc1ccccc1C(F)(F)F`, the Potency entry was “inactive”. As to `CN(C)[C@@H]1C(=O)C(C(N)=O)=C(O)[C@@]2(O)C(=O)C3=C(O)c4c(O)cccc4C[C@H]3C[C@@H]12`, the Potency entry is “inactive”. As to `C1CCCC1`, the Potency result was “inactive”.

On to `CCCC(c1cc(C(C)(C)C)c(O)cc1C)c1cc(C(C)(C)C)c(O)cc1C`, for which the Potency is 35.1 µM (active). On to `Oc1cc2ccccc2c2ccccc12`, for which the Potency was 11 µM (active). As for `Clc1ccccc1C(c1ccccc1)(c1ccccc1)n1ccnc1`, the Potency was 24.5 µM (active) and inactive.

The nature of the next assay: A CellTox Green Cytotoxicity Assay to monitor cytotoxicity in HepG2 cells - 24 hour (AID 1224878). Also: nearly all actives have a fitted effect of over 45% in size. The note with it: CellTox Green fluorescence; series mostly up to 76.8 µM. Put shortly: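 Nonlytic assay: viable cells exclude the dye, so fluorescence scales with cell death. HepG2 at 600 cells/well, compounds added after 5 h, signal read across 40 h.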
Turning to `C[C@@H](NCCCc1cccc(C(F)(F)F)c1)c1cccc2ccccc12`, the Potency is 16.9 µM (active).

In the case of `CC(C)(C)C(=O)OCOC(=O)[C@@H]1N2C(=O)[C@@H](NC(=O)[C@H](N)c3ccccc3)[C@H]2SC1(C)C`, the Potency entry is “inactive”. As for `O=[N+]([O-])c1ccccc1Nc1ccccc1`, the Potency entry was “inactive”. `CC(C)(C)c1ccc(C(=O)O)cc1`: the Potency result is “inactive”. Consider `CCCCCCCC(=O)[O-].CCCCCCCC(=O)[O-].[Zn+2]`, for which the Potency entry is “inactive”.

Take `CCCCCCCCCCC=O`: the Potency result was “inactive”. For the compound `CCCCCCCC[P+](CCCCCCCC)(CCCCCCCC)CCCCCCCC`, the Potency was 9.71 µM (active). On the same count and under the same terms, in the case of `CC(C)c1ccc2c(c1)CC[C@H]1[C@](C)(CN)CCC[C@]21C` it was 13.8 µM (active); in that of `O=C(O)c1ccc(Cl)c(Cl)c1`, “inactive”; in that of `NC(=NCCCCCCN=C(N)/N=C(\N)Nc1ccc(Cl)cc1)/N=C(\N)Nc1ccc(Cl)cc1`, 21.8 µM (active) [middle of 4 runs]. With `COc1cccc(N)c1`, the Potency entry was “inactive”. Still for that read-out and setting: the result for `CCCCCCCC/C=C/CCCCCCCC1=NCCN1CCO` reads 13.8 µM (active); that for `Cc1cc(O)c2ccccc2c1O`, 13.4 µM (active). As for `O=C1C=CC(=O)N1c1ccc(Cc2ccc(N3C(=O)C=CC3=O)cc2)cc1`, the Potency is 11 µM (active). For the compound `O=C1C=CC(=O)N1`, the Potency is 20 µM (active). On the same count and under the same terms, the result for `CCCCCCCC/C=C\CCCCCCCCOCCO` reads 63.7 µM (active); that for `Cc1cc(O)c(C(C)(C)C)cc1Sc1cc(C(C)(C)C)c(O)cc1C`, 54.8 µM (active); that for `NNC(=O)c1cccc(C(=O)NN)c1`, “inactive”.

As for `CCCCCCCCNC(C)C(O)c1ccc(SC(C)C)cc1` (stereo not drawn), the Potency was 16.9 µM (active). For the compound `C=CC(=O)OCC(CO)(COCC(COC(=O)C=C)(COC(=O)C=C)COC(=O)C=C)COC(=O)C=C`, the Potency is 48.4 µM (active).

Turning to `CN(C)[C@@H]1C(=O)C(C(N)=O)=C(O)[C@@]2(O)C(=O)C3=C(O)c4c(O)ccc(Cl)c4[C@@H](O)[C@H]3C[C@@H]12`, the Potency entry is “inactive”.

Take `CN(C)CCCOC1(Cc2ccccc2)CCCCCC1`: the Potency entry was “inactive”. The same measure, in the same setting: the result for `O=C(c1ccc(O)cc1O)c1ccc(O)cc1O` reads “inactive”; that for `OCCN1CCN(CC/C=C2/c3ccccc3Sc3ccc(C(F)(F)F)cc32)CC1`, 16.9 µM (active).

With `Nc1ccc2cc(S(=O)(=O)O)cc(O)c2c1N=Nc1ccccc1C(F)(F)F`, the Potency result is “inactive”.

With `CN(C)[C@@H]1C(=O)C(C(N)=O)=C(O)[C@@]2(O)C(=O)C3=C(O)c4c(O)cccc4C[C@H]3C[C@@H]12`, the Potency entry was “inactive”. With `C1CCCC1`, the Potency entry is “inactive”. For the compound `CCCC(c1cc(C(C)(C)C)c(O)cc1C)c1cc(C(C)(C)C)c(O)cc1C`, the Potency is 39.4 µM (active). Still for that read-out and setting: in the case of `Oc1cc2ccccc2c2ccccc12` it was 11 µM (active); in that of `Clc1ccccc1C(c1ccccc1)(c1ccccc1)n1ccnc1`, 21.9 µM (active) and inactive.
